This note sets out measurements from PubChem BioAssay AID2685 (National Center for Advancing Translational Sciences (NCATS), 2010).

Each structure is given as a SMILES string. About 2,100 (0.66%) of roughly 320,000 compounds were called active. Another 53% or so got no clear call; they are omitted. The call rests on the fitted dose curve; in most records, active means well fitted inhibition curve with a large enough effect in the signal ratio, with a control signal flat (not every such curve was filed as active); inconclusive means small, poorly fitted or top-dose-only effect, or effect the other way, or a change in a side signal; inactive means flat fitted curve, though single readings scatter; the % refers to the signal ratio. What follows is part of a selection rich in actives, with near analogues and random picks from the rest.
Potency means the concentration at half of the fitted maximal effect.

The assay is described as follows: qHTS Assay for Lipid Storage Modulators in Drosophila S3 Cells.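 On cell number change: cells counted by Cell Tracker Red CMTPX staining in the red channel.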 On lipid storage change, negative = inhibition: on the % scale 0 is the no-effect control and ±100 the full control effect. The note with it: BODIPY lipid droplet fluorescence, 18-24 h, cells fed with added oleic acid; cell number change: measured here: cell count max response; series mostly up to 46.1 µM; lipid storage change, negative = inhibition: at the top concentration. The method in brief:
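Drosophila S3 cells loaded with oleic acid (400 uM, as added) and compounds at several concentrations; lipid droplets imaged by 488-nm laser-scanning cytometry, 500–530 nm intensity and object ratio to cell channel. Percent activity normalized to 20 uM Triacsin C.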
(qHTS replaces the single test concentration by a dilution series.)
For `O=C(Nc1nc2c(F)cc(F)cc2s1)c1ccc([N+](=O)[O-])o1`, the Potency was 5.8 µM (active) and the cell number change is -16.4%.

`CC(=O)Nc1ccc(NC(=O)C(C)OC(=O)CCC(=O)c2ccc(F)cc2)cc1` (stereo unspecified): the “lipid storage change, negative = inhibition” value is 2.38% (inactive) and the cell number change is 8.99%.

For the molecule `Cc1ccc(S(=O)(=O)CCSc2ccc(C(F)(F)F)cn2)cc1`, the “lipid storage change, negative = inhibition” value is 6.53% (inactive) and the cell number change was 21.4%.

In the case of `O=C(/C=C/c1ccccc1)NC(NC(=S)Nc1cccc(O)c1)C(Cl)(Cl)Cl` (stereo unspecified), the “lipid storage change, negative = inhibition” value was 13.1% (inactive) and the cell number change stood at 11.8%.

As for `COc1ccc(C(=O)Nc2ccc(Cl)cc2C(=O)N2CCOCC2)cc1`, the “lipid storage change, negative = inhibition” value is 0.287% (inactive) and the cell number change was 17.2%.

Take `COc1cccc(C(=O)Nc2nnc(-c3ccccc3)s2)c1`: the “lipid storage change, negative = inhibition” value was -1.19% (inactive) and the cell number change stood at 0.556%.

Consider `CCOC(=O)c1c(C)nc2ccccc2c1C`, for which the result was inactive.

Regarding `Cc1ccccc1NS(=O)(=O)c1cc2c3c(c1)C(C)C(=O)N3CCC2` (stereo unspecified), the molecule was called inactive.

Turning to `CN(CC(=O)OCC(=O)c1c(N)n(C)c(=O)n(C)c1=O)S(=O)(=O)c1ccc(Cl)cc1`, the “lipid storage change, negative = inhibition” value is -4.29% (inactive) and the cell number change stood at -11.5%.

Turning to `C=CCOc1ccc(C(=O)Nc2ccccc2C(=O)NCc2cccnc2)cc1`, the Potency was 3.26 µM (active) and the cell number change stood at 18.4%.

As to `COc1ccc(C(=O)Nc2ccc(NC(=O)c3cccs3)cn2)cc1`, the Potency is 10.3 µM (active) and the cell number change is 12.4%.

As for `CCN(CC)CCNC(=O)c1cc(Br)c(N)cc1OC`, the “lipid storage change, negative = inhibition” value was 1.26% (inactive) and the cell number change is 6.76%.

Consider `CN(CCc1ccccn1)Cc1ccc(Cl)c(Cl)c1`, for which the “lipid storage change, negative = inhibition” value was 7.09% (inactive) and the cell number change was -4.68%.

For `O=C1OCCC1Sc1nnc(-c2ccc3c(c2)OCO3)o1` (stereo unspecified), the “lipid storage change, negative = inhibition” value is 5.11% (inactive) and the cell number change came to 15.3%.

On to `Cc1nn(Cc2ccccc2)c(C)c1NC(=O)CCCn1nc([N+](=O)[O-])c(Cl)c1C`, for which the “lipid storage change, negative = inhibition” value was -17.1% (inactive) and the cell number change is -5.3%.

Consider `CCn1nc(NS(=O)(=O)c2ccccc2)c2cc3cccc(C)c3nc21`, for which the “lipid storage change, negative = inhibition” value was 12.4% (inactive) and the cell number change is -3.04%.

Take `COc1cccc(/C=C2/C(=O)NN(c3ccccc3)C2=O)c1`: the “lipid storage change, negative = inhibition” value was 1.13% (inactive) and the cell number change was 0.215%.

Regarding `CC(NC(=O)C1CCC1)c1ccccc1` (stereo unspecified), the molecule was called inactive.

Regarding `O=C(CC(=O)NN=C1CCCC1)NCCc1ccccc1`, the “lipid storage change, negative = inhibition” value is -9.12% (inactive) and the cell number change was found to be 12%.

As for `Cc1ccc(NC(=O)CCC(=O)Nc2ccc(C)cc2)cc1`, the “lipid storage change, negative = inhibition” value was -11.2% (inactive) and the cell number change is -16.8%.

Take `Cc1ccc(S(=O)(=O)NC(CC(=O)O)c2ccc(F)cc2)cc1` (stereo unspecified): the “lipid storage change, negative = inhibition” value was -0.309% (inactive) and the cell number change stood at 2.4%.

In the case of `COc1ccc(NC(=O)CN(C)C(=O)CSCc2ccc(C)cc2)cc1`, the Potency is 10.3 µM (active) and the cell number change is -11%.

With `CCC1Oc2ccccc2N(CC(=O)NC2CCCCC2C)C1=O` (stereo unspecified), the Potency is 29.1 µM (active) and the cell number change was -4.58%.

Consider `COc1ccc(-n2nc3c(c2NC(=O)CCCl)CSC3)cc1`, for which the “lipid storage change, negative = inhibition” value was 25.1% (inactive) and the cell number change was 1.89%.

`COc1cc2c(cc1OC)CN(c1nc(-c3cccnc3)nc3ccccc13)CC2`: the “lipid storage change, negative = inhibition” value was 13.7% (inactive) and the cell number change worked out at 13.3%.

Regarding `COC(=O)CN1C(=O)NC2(CCCc3ccccc32)C1=O` (stereo unspecified), the “lipid storage change, negative = inhibition” value is -10.4% (inactive) and the cell number change is 1.11%.

With `CN(CC(=O)Nc1ccc(N2CCOCC2)cc1)C(=O)C12CC3CC(CC(C3)C1)C2`, the “lipid storage change, negative = inhibition” value was -1.21% (inactive) and the cell number change came to 0.396%.

Turning to `Cc1cc(C)n(-c2ccc(Cl)c(C(=O)Nc3ccc(OC(F)(F)F)cc3)n2)n1`, the “lipid storage change, negative = inhibition” value was 19.9% (inactive) and the cell number change was 14.5%.

Take `CCC(OC(=O)c1cccs1)C(=O)NCc1ccc(C)cc1` (stereo unspecified): the “lipid storage change, negative = inhibition” value is -3.65% (inactive) and the cell number change came out at -0.108%.

For the molecule `CCCCc1cc(=O)oc2cc(OCC(=O)NC(Cc3c[nH]c4ccc(O)cc34)C(=O)O)ccc12` (stereo unspecified), the “lipid storage change, negative = inhibition” value was -8.02% (inactive) and the cell number change came out at -11.2%.

For the molecule `CCOc1ccc(N(CC(=O)NCCOc2ccc(C)cc2)S(=O)(=O)c2ccccc2)cc1`, the “lipid storage change, negative = inhibition” value is 2.62% (inactive) and the cell number change was 23.7%.

Regarding `CCN(CC)CCNC(=S)Nc1ccc(Cl)cc1`, the “lipid storage change, negative = inhibition” value is 5.37% (inactive) and the cell number change is 1.74%.

As for `Cc1ccc(-c2noc(C3CCCN(C(=O)c4ccccc4Br)C3)n2)cc1` (stereo unspecified), the Potency was 18.4 µM (active) and the cell number change was -26.6%.

In the case of `CC1CN(C(=O)Cn2c(=O)oc3ccccc32)CC(C)O1` (stereo unspecified), the “lipid storage change, negative = inhibition” value was 17.6% (inactive) and the cell number change was 13.4%.

As to `CSc1nnc2c(n1)[nH]c1c(C)cccc12`, the “lipid storage change, negative = inhibition” value was 15.9% (inactive) and the cell number change stood at -19.5%.

Turning to `CCCCNc1c(-c2cccc(SC3CCCCC3)c2)nc2ccc(Cl)cn12`, the “lipid storage change, negative = inhibition” value was 2.09% (inactive) and the cell number change was 5.29%.

Turning to `Cn1c(SCC(N)=O)nnc1-c1ccc(C(C)(C)C)cc1`, the “lipid storage change, negative = inhibition” value was -7.75% (inactive) and the cell number change came out at -9.51%.

With `CCOc1ccc(CNC2CCCCCCC2)cc1OC`, the “lipid storage change, negative = inhibition” value is -10.8% (inactive) and the cell number change came out at -6.56%.

For `CC1CN(c2nc3ccccc3nc2SCC(=O)Nc2ccc(F)cc2)CC(C)O1` (stereo unspecified), the Potency is 20.6 µM (active) and the cell number change was 22.5%.

Take `COc1ccc(NC(=O)CSc2nncs2)cc1S(N)(=O)=O`: the “lipid storage change, negative = inhibition” value was -14% (inactive).

For `Cc1ccc(S(=O)(=O)Nc2cccc(-c3ccc4nnc(C)n4n3)c2)s1`, the “lipid storage change, negative = inhibition” value was -1.01% (inactive) and the cell number change was determined as 7.02%.

As for `O=C(CC1C(=O)NCCN1Cc1cccc(C(F)(F)F)c1)NC1CCCCCC1` (stereo unspecified), the Potency was 5.17 µM (active) and the cell number change was found to be 13.5%.

For `CCOC(=O)c1c(-c2ccc(F)cc2)csc1NC(=O)C1CCCO1` (stereo unspecified), the “lipid storage change, negative = inhibition” value was -6.46% (inactive) and the cell number change was 2.19%.

Consider `COc1ccc(NS(=O)(=O)c2ccc3nc(COc4ccc5ccccc5c4)[nH]c3c2)cc1`, for which the Potency is 23.1 µM (active) and the cell number change is -9.6%.

In the case of `COc1cccc(CNC(=O)COC(=O)c2nc(Cl)c(Cl)c(Cl)c2Cl)c1`, the Potency is 14.6 µM (active) and the cell number change turned out to be -29.4%.

As to `COc1ccc(C(=O)CC2SC(N)=NC2=O)cc1` (stereo unspecified), the “lipid storage change, negative = inhibition” value is 16.9% (inactive) and the cell number change is 30%.

With `Cc1cc(NC(=O)CCN2C(=O)/C(=C\c3ccccc3)SC2=S)no1`, the “lipid storage change, negative = inhibition” value was -5.44% (inactive) and the cell number change was determined as -8.06%.

Consider `Cc1ccc(/C(O)=C2/C(=O)C(=O)N(CCN3CCOCC3)C2c2ccccn2)cc1` (stereo unspecified), for which the Potency was 29.1 µM (active).
